According to PubChem BioAssay (NCATS):
Several values for one entry are separate records, joined by “and”; a condition that tells them apart may be missing. Identical values can stand only once. Inconclusive results are not listed. Activity calls are given as the source filed them. Calls follow the shape of the dose curve; as a rule, active = well fitted curve in the direction sought with a large enough effect; inconclusive = small, poorly fitted or top-dose-only effect, or another doubt; inactive = no such curve, though single readings can be large; an effect the other way counts as inactive or inconclusive.

What was measured:
[1] = molecular target: Cellular tumor antigen p53 (Homo sapiens) (UniProt P04637); experiment: Primary qHTS for small molecule compounds that upregulate eGFP-tagged delta133p53alpha (in N-terminal) cells. (AID 2060322); settings: NCI-H358 eGFP-delta133p53alpha fluorescence, 24 h; activation: stronger effect = higher value; also: nearly all actives have a fitted effect of over 75% in size; also: potency is read from the fitted curve at half-maximal effect;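 as to activation: cells pre-induced with doxycycline then dosed without doxycycline; series mostly up to about 56 µM; 0% = DMSO vehicle and 100% = reference activator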
Procedure, shortened: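 NCI-H358 cells pre-induced 24 h with 10 ng/ml doxycycline for eGFP-delta133p53alpha, plated dox-free and exposed 24 h at 37C to titrated compounds. Fixed, Hoechst-stained; gated GFP peak intensity by laser scanning cytometry, normalized to DMSO (0%) and 57.5 uM 5-azacytidine (100%).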

[2] = molecular target: Aldehyde dehydrogenase, mitochondrial (Homo sapiens) (UniProt P05091); experiment: qHTS for Inhibitors of the Aldehyde Dehydrogenase Family (ALDH2) Primary screen (AID 2061308);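 also: plate controls were vehicle for no effect and reference inhibitor for full effect; nearly all actives have a fitted effect of over 55% in size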
[3] = BET inhibitor-based combinations targeting novel dependencies in MECOM-rearranged (r) AML: OCI-AML3 cell line (AID 2202232); settings: Potency: OCI-AML3 viability; also: nearly all actives have a fitted effect of over 35% in size; also: potency is read from the fitted curve at half-maximal effect
Procedure, shortened: (§1)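 500 cells/well; 11-pt dose curve; 48 h, standard incubator; CellTiter-Glo luminescence after 15 min RT; DMSO/empty-well normalization; AUC plus Z-AUC (mean-centered within each line).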

[4] = BET inhibitor-based combinations targeting novel dependencies in MECOM-rearranged (r) AML: MV-4-11 cell line (AID 2202233); also: nearly all actives have a fitted effect of over 45% in size; also: potency is read from the fitted curve at half-maximal effect
Procedure, shortened: (§2)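 Cells were plated at 500 per well and exposed to each drug across an 11-point dose range for 48 hr at standard incubator conditions. Viability was read by CellTiter-Glo luminescence, and activity was expressed as AUC and per-cell-line Z-transformed AUC.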

[5] = BET inhibitor-based combinations targeting novel dependencies in MECOM-rearranged (r) AML: AML-191 cell line (AID 2202236; also: nearly all actives have a fitted effect of over 35% in size; also: potency is read from the fitted curve at half-maximal effect)
Procedure, shortened: as §1

[6] = BET inhibitor-based combinations targeting novel dependencies in MECOM-rearranged (r) AML: UCSD-AML1 cell line (AID 2202235); also: nearly all actives have a fitted effect of over 40% in size; also: potency is read from the fitted curve at half-maximal effect
Procedure, shortened: as §2

[7] = molecular target: Retinaldehyde dehydrogenase 3 (Homo sapiens) (UniProt P47895); experiment: qHTS for Inhibitors of the Aldehyde Dehydrogenase Family (ALDH1A3) Validation screen (AID 2061312); also: nearly all actives have a fitted effect of over 45% in size; also: potency is read from the fitted curve at half-maximal effect
[8] = molecular target: Retinaldehyde dehydrogenase 3 (Homo sapiens) (UniProt P47895); experiment: qHTS for Inhibitors of the Aldehyde Dehydrogenase Family (ALDH1A3) Primary screen (AID 2061315); also: potency is read from the fitted curve at half-maximal effect
[9] = molecular target: Retinaldehyde dehydrogenase 3 (Homo sapiens) (UniProt P47895); experiment: qHTS for Inhibitors of the Aldehyde Dehydrogenase Family (ALDH1A3) Confirmatory screens (AID 2061311); also: potency is read from the fitted curve at half-maximal effect; nearly all actives have a fitted effect of over 60% in size
[10] = molecular target: Aldehyde dehydrogenase 1A1 (Homo sapiens) (UniProt P00352); experiment: qHTS for Inhibitors of the Aldehyde Dehydrogenase Family (ALDH1A1) Confirmatory screens (AID 2061316); also: nearly all actives have a fitted effect of over 65% in size; also: potency is read from the fitted curve at half-maximal effect
[11] = BET inhibitor-based combinations targeting novel dependencies in MECOM-rearranged (r) AML: SET-2 cell line (AID 2202231); settings: SET-2 AML cells viability, CellTiter-Glo luminescence, 48 h; viability: stronger effect = lower value, concentration not given here; also: nearly all actives have a fitted effect of over 35% in size; also: potency is read from the fitted curve at half-maximal effect;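 as to viability: plate controls were DMSO treated cells for no effect and wells without cells for full effect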
Procedure, shortened: as §1

[12] = BET inhibitor-based combinations targeting novel dependencies in MECOM-rearranged (r) AML: HNT-34 cell line (AID 2202234); also: nearly all actives have a fitted effect of over 35% in size; also: potency is read from the fitted curve at half-maximal effect
Procedure, shortened: as §2

[13] = BET inhibitor-based combinations targeting novel dependencies in MECOM-rearranged (r) AML: AML-194 cell line (AID 2202237; also: nearly all actives have a fitted effect of over 40% in size; also: potency is read from the fitted curve at half-maximal effect)
Procedure, shortened: as §1

Cellular tumor antigen p53 (Homo sapiens), sequence (P04637 whole entry, looked up): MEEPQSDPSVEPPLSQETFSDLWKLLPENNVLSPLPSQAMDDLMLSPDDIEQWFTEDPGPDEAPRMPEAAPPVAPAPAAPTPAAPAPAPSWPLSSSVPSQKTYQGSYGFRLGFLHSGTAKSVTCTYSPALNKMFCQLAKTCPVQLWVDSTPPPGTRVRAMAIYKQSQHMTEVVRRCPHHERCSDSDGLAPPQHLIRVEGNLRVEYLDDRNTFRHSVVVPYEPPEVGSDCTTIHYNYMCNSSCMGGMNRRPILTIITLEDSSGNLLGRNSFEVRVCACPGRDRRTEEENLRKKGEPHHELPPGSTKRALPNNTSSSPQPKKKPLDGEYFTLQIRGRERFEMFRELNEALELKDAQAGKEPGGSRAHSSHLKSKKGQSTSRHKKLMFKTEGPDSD

OCc1ccc(-c2ccc(-c3ccc(CO)s3)o2)s1
active: Potency [3] 18.6 µM | Potency [4] 13.2 µM | Potency [5] 26.3 µM
inactive: activation [1] 23.8% and 25% | Potency [2]

CN1CCc2c(n(Cc3ccc(C(=O)NO)cc3)c3ccccc23)C1
inactive: activation [1] 23.6% | Potency [2] | Potency [6]
active: Potency [4] 20.9 µM

Clc1ccc(Cn2c(Cc3ccccc3)nc3ccccc32)cc1
inactive: activation [1] -5.25% | Potency [7] | Potency [8]

O=C1OCc2cc3cccc(O[C@@H]4O[C@H](CO)[C@@H](O)[C@H](O)[C@H]4O)c3c(O)c21
inactive: activation [1] -11.5%
active: Potency [9] 13.9 µM

CC1=C(C(=O)OC2CCCCC2)C(c2ccc([N+](=O)[O-])cc2)C2=C(CC(C)(C)CC2=O)N1 (stereo unspecified)
inactive: activation [1] 7.16%
active: Potency [9] 2.25 µM | Potency [7] 5.62 µM | Potency [8] 7.08 µM | Potency [10] 10.1 µM

CCOc1cc(N2CCC(O)CC2)ccc1Nc1ncc2c(n1)N(C1CCCC1)CCC(=O)N2C
inactive: activation [1] 4.33% | Potency [10]
active: Potency [9] 20.1 µM

NC(=O)c1noc([C@H](CCCC2CCCCC2)CC(=O)NO)n1
active: Potency [11] 5.9 µM | Potency [3] 14.8 µM | Potency [4] 18.6 µM | Potency [12] 2.95 µM | Potency [6] 5.25 µM
inactive: activation [1] -7.14% | Potency [2]

COc1cc2c(cc1OCCCN1CCCC1)N=C(N)C21CCC1
inactive: activation [1] 5.59% | Potency [2] | viability [11] 106% | Potency [3] | Potency [12] | Potency [6] | Potency [5] | Potency [13]

CN(C)Cc1c(C(=O)NCCOc2ccc(C(=O)NO)cc2)oc2ccccc12
inactive: Potency [2]
active: Potency [1] 21.7 µM | Potency [11] 0.662 µM | Potency [3] 0.59 µM | Potency [4] 0.263 µM | Potency [12] 0.934 µM | Potency [6] 0.662 µM | Potency [5] 0.742 µM | Potency [13] 0.934 µM

COc1cc(N2CCN(C(C)=O)CC2)ccc1Nc1ncc(Cl)c(Nc2ccc(N3CCN(C(C)=O)CC3)cc2OC)n1
inactive: activation [1] -5.36% | Potency [2]
active: Potency [4] 0.934 µM | Potency [12] 6.61 µM | Potency [6] 4.17 µM

CCOc1nc2cccc(C(=O)OCc3oc(=O)oc3C)c2n1Cc1ccc(-c2ccccc2-c2noc(O)n2)cc1
inactive: activation [1] 0% | Potency [7] | Potency [8]

CNC(=O)c1c(F)cccc1Nc1nc(Nc2cc3c(cc2OC)CCN3C(=O)CN(C)C)nc2[nH]ccc12
active: Potency [11] 8.33 µM | Potency [3] 9.34 µM | Potency [4] 7.42 µM | Potency [12] 6.61 µM | Potency [6] 8.33 µM | Potency [13] 7.42 µM
inactive: activation [1] 42.7% | Potency [2]

COC(=O)C1=C(C)NC(C)=C(C(=O)O[C@@H]2CCCN(Cc3ccccc3)C2)[C@@H]1c1cccc([N+](=O)[O-])c1
inactive: activation [1] 8.47% and 23.4% | Potency [7] | Potency [8]

CCCCc1nc2cc(/C=C/C(=O)NO)ccc2n1CCN(CC)CC
inactive: Potency [2]
active: Potency [1] 27.3 µM | Potency [11] 0.662 µM | Potency [3] 0.833 µM | Potency [4] 0.332 µM | Potency [12] 0.833 µM | Potency [6] 0.833 µM | Potency [13] 1.18 µM

COc1cc(N2CCC(N)CC2)ccc1Nc1ncc(Cl)c(-c2c[nH]c3ccccc23)n1
active: Potency [1] 26.9 µM | Potency [11] 18.6 µM | Potency [3] 5.9 µM | Potency [4] 0.0661 µM | Potency [12] 1.32 µM | Potency [6] 1.48 µM | Potency [5] 8.33 µM | Potency [13] 10.5 µM
inactive: Potency [2]

CNC(=O)c1ccccc1Nc1nc(Nc2ccc(N3CCOCC3)cc2OC)ncc1Cl
inactive: Potency [2]
active: Potency [1] 3.06 µM and 21.3 µM | Potency [11] 16.6 µM | Potency [3] 0.833 µM | Potency [4] 0.263 µM | Potency [12] 1.32 µM | Potency [6] 2.35 µM

C=CC(=O)N1CC(N2CCN(C(=O)CNc3cc(C4CC4)c(Cl)cc3O)CC2)C1
active: Potency [9] 4 µM | Potency [7] 10 µM | Potency [8] 2.51 µM | Potency [10] 22.5 µM
inactive: activation [1] 10%

C=CC(=O)Nc1cccc(Nc2nc(Nc3ccc(NC4CN(CCF)C4)cc3OC)ncc2C(F)(F)F)c1
active: Potency [1] 7.57 µM | Potency [11] 18.6 µM | Potency [3] 16.6 µM | Potency [4] 2.63 µM | Potency [12] 3.32 µM | Potency [6] 9.34 µM | Potency [5] 13.2 µM | Potency [13] 13.2 µM
inactive: Potency [2]

Cc1ccccc1C(C(=O)NC1CCCCC1)N(C(=O)Cn1ccnc1C)c1cccc(F)c1 (stereo unspecified)
inactive: activation [1] -12.7% and -11.5% | Potency [7] | viability [11] 116% | Potency [4] | Potency [6] | Potency [5] | Potency [13]

CCC/C=C/C=C/C1CC(O)C(O)C(=O)C1CO (stereo unspecified)
inactive: activation [1] -17.6% | Potency [8]

CO[C@@H](Cc1ccc(OCCc2nc(-c3ccccc3)oc2C)c2ccsc12)C(=O)O
inactive: activation [1] -6.25% | Potency [8]

C[C@H](Nc1ncnc2nc[nH]c12)c1cc2ccc(F)cc2nc1-c1ccccn1
inactive: activation [1] 5% | Potency [8]
